According to PubChem BioAssay AID463190 (Sanford-Burnham Center for Chemical Genomics, 2010):
In all, about 330,000 compounds went through this assay and about 7,300 (2.2%) were called active.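 Rule for the calls: active = inhibition of at least 40%; inactive = the rest.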 The entries come from a sample that favours actives as a whole.

Experiment: growth inhibitors of tim10-1 mutant yeast, primary screen, luminescence, uHTS (AID 463190);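 note: mutant grown at 25 °C; 0% = DMSO wells with yeast and 100% = wells holding no yeast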
Details: S. cerevisiae tim10-1 ts strain growth, BacTiter-Glo, 24 h; at 20 µM; hits give high values

inhibition, active:
Cc1cccc(CN2CCC(CNC(=O)Nc3ccc(F)c(Cl)c3)CC2)c1 41.3%
COC(C/C=C/C(=O)[C@@H](C)OCc1ccccc1)OC 54.5%
CC(C)NC(=O)/C(C#N)=C\c1ccc(N(C)C)c(Br)c1 53.6%
COc1ccccc1CSc1ncc(-c2ccc([N+](=O)[O-])cc2)[nH]1 44.7%
O=C(c1ccc(CSc2ccccc2)cc1)N1CCCCCC1 42.3%
Cc1cccc(NC(=S)NCc2ccc3[nH]c4c(c3c2)CCCC4)c1 41.3%
Cc1cc(C)nc(S/C=C/C(=O)c2ccccc2)n1 62.9%
O=C(NC(Nc1nc2ccc([N+](=O)[O-])cc2s1)(C(F)(F)F)C(F)(F)F)c1ccccc1 85.4%
COc1ccc(CCNc2cc(C)nc3c(-c4ccc(Cl)cc4)c(C)nn23)cc1OC 43.9%
Cc1oc2c(c1C(=O)N1CCOCC1)C(=O)c1ccccc1C2=O 58.7%
CCOC(=O)c1c(-c2ccccc2)oc2cc(Br)c(O)cc12 48.2%
COc1ccc(C(=O)NC(=S)NNC(=O)c2c(-c3ccccc3)noc2C)cc1 41.5%
O=C1CSC(=S)N1c1ccc(Cl)c(Cl)c1 42%

inhibition, inactive:
CN(C)Cc1c(O)ccc2c(=O)c(-c3ccccc3Cl)coc12 1.49%
Cc1ccc(OC(=O)CCC(=O)Nc2ccc(Br)cc2)cc1 0.584%
Cc1cccc(/C=N/NC(=O)CNc2cccc3ccccc23)n1 23.6%
CCOc1ccc(CCNC(=O)COC(=O)c2c(OC)cccc2OC)cc1OCC 8.9%
O=C(CCCN=C1NS(=O)(=O)c2ccccc21)OCC(=O)c1ccc(F)c(F)c1 11.8%
CCOc1ccc(NC(=O)COc2ccc(C(=O)N3CCC(C(N)=O)CC3)cc2OC)cc1 3.08%
Cn1ccs/c1=N\S(=O)(=O)c1ccc(C(C)(C)C)cc1 26.8%
CCSc1ncnc2c(C#N)c3n(c12)CCCCC3 -13.6%
COc1ccc(N2CCN(Cc3ccc(Br)s3)CC2)cc1 19.9%
CCOC(=O)C1CCN(C(=O)Cn2nc(C)c3c(C)n(-c4ccccc4)nc3c2=O)CC1 27.3%
Cc1ccc(C(=O)OC2=CC(=O)CC(C)(C)C2)cc1 31%
CC1=NNC(=O)C1CC(=O)N/N=C/c1ccncc1 (centres undefined) 7.67%
Cn1c2ccccc2c(=O)c2c(O)cccc21 6.4%
Cc1ccc(C)c(N2CCN(S(=O)(=O)c3c(C)[nH]c(C)c3C(=O)N3CCCC3)CC2)c1 -8.05%
Cc1ccc(S(=O)(=O)NCCC(c2ccccc2)c2ccccc2)cc1C(=O)O 25.2%
CCOc1ccccc1NC(=O)Cn1nnc(C(=O)NCc2cccs2)c1N 10.5%
Cc1ccc(C(=O)COC(=O)CCN2C(=O)C3C4CC(C(Br)C4Br)C3C2=O)cc1 (centres undefined) 7.92%
Cc1ccc(CSCC(N)C(=O)O)cc1 (centres undefined) 13.8%
S=c1nc(C23CC4CC(CC(C4)C2)C3)nc2sccn12 -12.4%
Cc1cc(C(=O)NNC(=S)Nc2ccccc2C)cs1 24%
CC1CCCCC1NC(=O)NC(=O)COC(=O)C1=NN(c2ccccc2)C(=O)CC1 (centres undefined) -2.21%
CC(=O)c1cc(CN2CCC(n3nccc3NC(=O)c3ccccc3Cl)CC2)cs1 -3.89%
COc1ccc(C(=O)NC(=S)Nc2ccccc2N2CCN(S(C)(=O)=O)CC2)cc1OC 25%
O=C(c1cc(C(=O)N2CCN(c3ccc(F)cc3)CC2)cc([N+](=O)[O-])c1)N1CCN(c2ccc(F)cc2)CC1 -17.5%
CN(CC(=O)Nc1cccc(F)c1)C(=O)C1CSC2(C)CCC(=O)N12 (centres undefined) 2.74%
CCc1[nH]nc(C(=O)N2CCCC(CO)(Cc3ccc(F)cc3F)C2)c1C (centres undefined) 24.1%
CCN=C1S/C(=C\c2cc(Br)ccc2OCC(=O)OCC)C(=O)N1CC 25.5%
CCOC(=O)C1=C(C)NC(C)=C(C(=O)OCC)C1C1=COCCO1 4.91%
OC1CCCN(c2ncnc3c2nnn3Cc2c(F)cccc2Cl)C1 (centres undefined) 14.9%
Cc1onc(-c2ccccc2Cl)c1C(=O)N(Cc1ccc(N(C)C)cc1)C(C)C 23.4%
COc1ccc(C(=O)NCC(=O)N/N=C/c2ccc([N+](=O)[O-])s2)cc1OC 16.7%
C/C(=N\Nc1ccc([N+](=O)[O-])cc1)c1ccc(-n2nncc2C(C)(C)C)cc1 -1.51%
COc1ccc(-c2c(C#Cc3ccsc3)c3cc(-c4ccc(CN5CCOCC5)cc4)ccc3n2C)cc1 15.1%
CCOc1ccc(NC(=O)N(CCC(C)C)C(C)c2ccco2)cc1 (centres undefined) 15.1%
C=C(C)c1cccc(C(C)(C)NC(=O)NCCN(CC)CC)c1 15.8%
O=C(CCNS(=O)(=O)c1ccccc1C(F)(F)F)NCc1ccc2c(c1)OCO2 23.1%
COc1ccc(CNC(=O)COC(=O)/C=C/c2ccc(S(=O)(=O)N3CCOCC3)cc2)cc1 20%
COc1cccc(C(=O)NNC(=O)c2cccc(F)c2)c1 -28.3%
CCc1ccc(S(=O)(=O)N/N=C\c2ccc([N+](=O)[O-])o2)cc1 30.4%
CC(=O)Cc1nsc(NC(=O)c2ccc(Cl)cc2Cl)n1 36.5%
COC1=C(N2CCOCC2)C(=O)c2ccccc2C1=O 9.96%
Cc1ccccc1Nc1nc(N)nc(COC(=O)CCC(=O)c2ccc(F)cc2)n1 15.1%
CCN(c1ccc(NC(=O)COC(=O)CCc2nc3ccccc3n2-c2ccccc2)cc1)C(C)C 13.1%
COC(=O)C(NS(=O)(=O)c1ccc(F)cc1)c1ccccc1 (centres undefined) 13.7%
Nn1c(SCC(=O)NC2CCCC2)nnc1-c1ccccc1F -11.7%
CC(C)(C)C(=O)/C(C#N)=C/c1ccc(O)cc1 8.78%
